For 22 molecules, Potency, activity change, negative = inhibition and activity change, negative = cytotoxicity results are on record in PubChem BioAssay (NCATS).

Test [1] deals with C33A. The test is described as follows: Primary qHTS to identify gynecologic anti-cancer compounds using libraries of approved drugs and bioactive compounds (AID 1345084). Note: nearly all actives have a fitted effect of over 55% in size. To be noted: Gynecologic cancer cell panel viability, ATPlite luminescence, 48 h; series mostly up to 57.5 µM. The method in brief: (§1)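 Cells, 1,000 per well, plated 16 h, then exposed 48 h at 37 C to compounds. Viability by ATPlite luminescence after 15 min at room temperature.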

Test [2] has as its system CASKI. The test is described as above. The following applies: Gynecologic cancer cell panel viability, ATPlite luminescence, 48 h; series mostly up to 57.5 µM. Summed up:
as §1

In test [3] the test system is Es-2. The description is as above. To be noted: Gynecologic cancer cell panel viability, ATPlite luminescence, 48 h; series mostly up to 57.5 µM. The method in brief:
as §1

Test [4] has as its system HeLa. The description is as above. The following applies: Gynecologic cancer cell panel viability, ATPlite luminescence, 48 h; series mostly up to 57.5 µM. The method in brief:
as §1

In test [5] the test system is Hek293T. Described as above. To be noted: Gynecologic cancer cell panel viability, ATPlite luminescence, 48 h, control line for the selectivity index; series mostly up to 57.5 µM. The method in brief:
as §1

The subject of test [6] is JEG-3. The description is as above. The following applies: Gynecologic cancer cell panel viability, ATPlite luminescence, 48 h; series mostly up to 57.5 µM. Summed up: as §1
For test [7], the system named is OV90. The test is described as above. To be noted: Gynecologic cancer cell panel viability, ATPlite luminescence, 48 h; series mostly up to 57.5 µM. The method in brief: as §1
Test [8] concerns PA-1. Described as above. To be noted: Gynecologic cancer cell panel viability, ATPlite luminescence, 48 h; series mostly up to 57.5 µM. The method in brief:
as §1

The test system of test [9] is SKOV3. Described as above. To be noted: Gynecologic cancer cell panel viability, ATPlite luminescence, 48 h; series mostly up to 57.5 µM. Summed up: as §1
Test [10] has as its system Tov-21-G. Described as above. To be noted: Gynecologic cancer cell panel viability, ATPlite luminescence, 48 h; series mostly up to 57.5 µM. The method in brief: as §1
Test [11] has as its system Tov112D. The test is described as above. To be noted: Gynecologic cancer cell panel viability, ATPlite luminescence, 48 h; series mostly up to 57.5 µM. Summed up:
as §1

Test [12] is described as follows: qHTS assay to identify inhibitors of the type 1 interferon - major histocompatibility complex class I in skeletal muscle: Counter screen cell viability and HiBit confirmation (AID 1347412). For all read-outs here: nearly all actives have a fitted effect of over 60% in size. To be noted: iHSKM muscle cells + IFN-b, HiBiT or CellTiter-Glo, 24 h; for activity change, negative = inhibition: at 45.9 µM (top of the series). The method in brief:
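Myoblasts (C25cl48, HLA-B HiBiT) seeded in medium without dexamethasone, IFN-b 4 ng/ml added except unstimulated columns; 1 hr later compounds pinned (12-pt 1:3, top 46 uM final). Incubated 24 hrs, lysed 10 min, luminescence measured.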

Records with an inconclusive call do not appear. Unmarked numbers belong to inactive results. The source made the active and inactive calls. Calls come from the whole dose curve; as a rule, active = well fitted curve in the direction sought with a large enough effect; inconclusive = small, poorly fitted or top-dose-only effect, or another doubt; inactive = no such curve, though single readings can be large; an effect the other way counts as inactive or inconclusive.
% is set by controls: 0 for no effect and ±100 for the full control effect; potency is the fitted concentration of half-maximal effect.

Turning to `CC1(C)CCCC2(C)C(CO)C(CO)=CCC12` (configuration not stated), the Potency result in [1], in [2], in test [3], in test [4], in [5] and in [6] was “inactive” throughout. Moreover, the Potency entry in [7], in test [8], in [9], in test [10] and in test [11] was “inactive” in each case.

For `CCN1CCN(Cc2ccc(NC(=O)c3ccc(C)c(/C=C/c4cnc5[nH]ccc5c4OC)c3)cc2C(F)(F)F)CC1`, the Potency in [12] (Viability) was 14 µM (active).

In the case of `Cc1ccc([N+](=O)[O-])cc1S(=O)(=O)N(C)/N=C/c1cnc2ccc(Br)cn12`, the activity change, negative = inhibition in [12] (Viability) is -5.21%.

For the molecule `O=C(/C=C/c1cccc(S(=O)(=O)Nc2ccccc2)c1)NO`, in test [12] (Viability), the activity change, negative = inhibition is -9.07%.

As to `Cc1cnc(NC(=O)Nc2cc(Br)c(C)cc2OCC2CNCCO2)cn1` (configuration not stated), the Potency result in test [1], in test [2], in test [6], in test [8] and in test [11] was “inactive” in each case. For the same molecule, the Potency in [5] was 8.91 µM (active); in [9] it was 10 µM (active).

As for `CC(C)(C)c1ccc(S(=O)(=O)NCc2ccc(C(=O)Nc3cccnc3)cc2)cc1`, the Potency in test [1] is 7.94 µM (active); in test [3], 3.55 µM (active); in [4], 1.78 µM (active); in test [6], 2.24 µM (active); in [7] it was 3.98 µM (active); in test [8] it was 1.12 µM (active). In addition, the Potency in [9] is 7.08 µM (active); in [10], 1.78 µM (active).

As to `O=C(Nc1ccc(Cl)cc1F)c1ccccc1O`, the figures for the Potency in test [1], in test [3] and in test [5] were 14.1 µM (active), 15.8 µM (active) and 17.8 µM (active), respectively. In addition, the Potency entry in [6] was “inactive”.

In the case of `N#Cc1c(Oc2ccc(F)c(NC(=O)Cc3cccc(C(F)(F)F)c3)c2)ccc2nc(NC(=O)C3CC3)sc12`, in test [1], the Potency result is “inactive”. The Potency in test [3] is 5.62 µM (active); in [4], 10 µM (active); in test [7], 1.58 µM (active); in [8], 8.91 µM (active); in test [10], 7.94 µM (active).

For `C=CC(=O)N1CCN(C(=O)CNc2cc(I)c(Cl)cc2O)CC1`, the Potency entry in test [1], in [3], in test [4], in [5], in test [6] and in test [7] was “inactive” throughout. Moreover, the Potency result in [8], in test [9], in [10] and in test [11] was “inactive” each time.

With `O=C(O)C1CN(Cc2ccc(-c3nc4cc(Cc5ccccc5F)ccc4s3)c(F)c2)C1`, the activity change, negative = cytotoxicity in [1] is 7.49% [at 11.6 µM]; in test [3], 0.907% [at 11.6 µM]; in test [4] it was 11.8% [at 11.6 µM]; in test [5], 9.39% [at 11.6 µM]; in [6], 9.86% [at 11.6 µM]; in [7], 12.7% [at 11.6 µM]. The activity change, negative = cytotoxicity was 0.219% [at 11.6 µM] in test [10] and 10.6% [at 11.6 µM] in test [11].

For `O=C(c1cccc(Cl)c1F)N1CCN(Cc2cccc(Nc3nccs3)n2)CC1`, the Potency result in test [1], in [3], in test [6] and in test [7] was “inactive” throughout. Also, the Potency in test [4] was 1 µM (active); in [11], 0.891 µM (active).

Consider `COc1ccc(CCC(=O)c2c(O)cc(O)cc2O[C@@H]2O[C@H](CO)[C@@H](O)[C@H](O)[C@H]2O)cc1`, for which the Potency result in test [1], in [2], in [4], in test [6], in test [7] and in [8] was “inactive” throughout. In addition, the Potency result in [10] and in test [11] was “inactive” throughout.

Turning to `Cc1cc(N(C)C)ccc1-c1nc2ccc(-c3nc4ccc(N5CCN(C)CC5)cc4[nH]3)cc2[nH]1`, the Potency result in test [1], in test [3], in test [4], in test [5], in test [6] and in test [7] was “inactive” each time. In addition, the Potency result in test [10] and in test [11] was “inactive” throughout.

Regarding `NC[C@@](O)(c1ccc(Cl)cc1)c1ccc(-c2cn[nH]c2)cc1`, the Potency in test [1] is 22.4 µM (active); in test [2], 28.2 µM (active); in test [4] it was 25.1 µM (active); in test [5] it was 28.2 µM (active); in test [8] it was 15.8 µM (active); in test [9] it was 20 µM (active). Moreover, the Potency was 10 µM (active) in [10], 25.1 µM (active) in test [11], 6.25 µM (active) in [12] (HiBiT) and 8.83 µM (active) in test [12] (Viability).

With `CC1CCC2C(C(=O)O)=COC(O[C@@H]3O[C@H](CO)[C@@H](O)[C@H](O)[C@H]3O)C12` (some centres not stated), the Potency entry in test [1], in test [2], in test [3], in test [5], in test [7] and in [8] was “inactive” each time. The Potency entry in [10] and in [11] was “inactive” throughout.

`O=[N+]([O-])c1cccc2[nH]c(CNc3nc(N4CCOCC4)nc4c3ncn4-c3ccsc3)nc12`: the Potency in [1] was 0.178 µM (active); in [2], 0.891 µM (active); in [4] it was 0.891 µM (active); in test [5], 0.316 µM (active); in test [8], 0.891 µM (active); in [9], 0.794 µM (active). Moreover, the Potency in test [11] is 0.447 µM (active).

As for `CCCN1CCC(c2cccc(S(C)(=O)=O)c2)CC1`, the Potency result in test [1], in test [3], in test [4], in test [5] and in test [7] was “inactive” each time.

Consider `C=C(C)C(=O)OC1C(OC(C)=O)/C(C=O)=C\CC/C(CO)=C/C2OC(=O)C(=C)C21` (configuration not stated), for which the Potency entry in test [1], in test [2], in test [4], in test [6], in test [7] and in [8] was “inactive” each time. In addition, the Potency entry in test [9] and in test [11] was “inactive” throughout.

Regarding `CN(C)CCCCC(=O)Nc1ccc(NC(=S)NC(=O)c2ccc(C(C)(C)C)cc2)cc1`, the Potency entry in test [1], in test [2], in [6] and in test [11] was “inactive” in each case. In addition, the Potency in test [8] was 15.8 µM (active).

`Cc1c(F)cc(C(=O)NC2CC2)cc1-c1c(F)cn2c(C(C)(C)C)nnc2c1F`: the Potency entry in [1], in test [3], in [4], in test [5], in test [6] and in [7] was “inactive” throughout. Further, the Potency result in test [8], in test [9], in test [10] and in test [11] was “inactive” throughout.

As for `CN(C)c1ccc2c(c1)OC(N)=C(C#N)C2c1cccc(C(F)(F)F)c1` (configuration not stated), the Potency in [1] is 0.631 µM (active); in test [3], 1 µM (active); in [4] it was 0.501 µM (active); in test [6], 0.282 µM (active); in [7], 1.41 µM (active); in test [8], 0.178 µM (active). For the same molecule, the Potency in test [10] was 0.251 µM (active); in test [11], 0.316 µM (active).

For `CN(c1ccccc1CNc1nc(Nc2ccc3c(c2)CC(=O)N3)ncc1C(F)(F)F)S(C)(=O)=O`, the Potency in [1] was 6.31 µM (active); in [3], 20 µM (active); in test [4], 15.8 µM (active); in test [7] it was 8.91 µM (active); in test [8], 15.8 µM (active); in test [11], 25.1 µM (active). In addition, in [10], the Potency result is “inactive”.
